Most compounds without a hit are left out; they make up all but 31% or so of the library.
CYP2C19 act: activators of human cytochrome P450 2C19 | P33261 | recombinant CYP2C19, luciferin-H EGE luminescence; hits give high values; 0 = fully inhibited enzyme, 1 = untreated enzyme | 96,000 tested, under 10 active | AID 1025 | activation factor at 5 µM;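 active means activation factor of at least 2 at 5 µM in the primary screen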
CYP2C9 activ: CYP2C9 (human) activation | P11712 | recombinant CYP2C9, luciferin-H conversion, luminescence; hits give high values; factor 1 = untreated enzyme, 0 = blocked | activation factor at 5 µM | 96,000 compounds, 1.4% hits | AID 1024;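 active means activation factor of 2 or more for CYP2C9 at a 5 µM dose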
Target sequence (P11712 whole entry, looked up): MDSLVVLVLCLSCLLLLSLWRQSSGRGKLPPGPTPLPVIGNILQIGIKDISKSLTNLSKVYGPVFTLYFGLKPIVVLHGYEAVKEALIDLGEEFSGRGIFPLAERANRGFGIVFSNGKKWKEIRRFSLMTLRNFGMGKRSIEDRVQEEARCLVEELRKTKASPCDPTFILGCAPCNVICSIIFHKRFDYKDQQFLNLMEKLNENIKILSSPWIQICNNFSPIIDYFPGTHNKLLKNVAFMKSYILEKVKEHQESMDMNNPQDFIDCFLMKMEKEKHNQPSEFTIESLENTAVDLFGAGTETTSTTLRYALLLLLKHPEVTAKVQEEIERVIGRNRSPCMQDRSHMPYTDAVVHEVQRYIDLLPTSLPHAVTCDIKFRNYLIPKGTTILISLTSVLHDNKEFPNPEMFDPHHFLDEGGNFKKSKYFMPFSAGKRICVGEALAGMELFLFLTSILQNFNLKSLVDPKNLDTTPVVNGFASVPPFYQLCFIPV
CYP2C9 inh: inhibitors of human CYP2C9; P11712; CYP2C9 Supersomes, luciferin-H conversion, luminescence; inhibition, % at 5 µM; 96,000 compounds, 20% hits; AID 777;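 active means blocking of liver enzyme CYP2C9 beyond about 50% at 5 µM, limit read from the data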
CYP2C19 inhib: inhibitors of human CYP2C19; P33261; CYP2C19 Supersomes, luciferin-H EGE luminescence, 30 min; inhibition, % at 5 µM; 96,000 compounds, 21% hits; AID 778;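 active means CYP2C19 inhibition above a set limit at 5 µM in the primary screen, cut at about 50% in these data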
PLAP activator: activators of human placental alkaline phosphatase; P05187; 96,000 compounds, 1.2% hits; activation fold at 20 µM; purified PLAP enzyme, luminescent substrate read-out; hits give high values; in the data active means activation fold above about 2
A number is an active result; i = inactive; nt = not tested or not shown.

SMILES	CYP2C19 act	CYP2C9 activ	CYP2C9 inh	CYP2C19 inhib	PLAP activator
NC(=O)CC(O)c1cccc(Cl)c1 (stereo not given)	i	i	i	i	i
Brc1ccccc1C1=Nn2c(nnc2-c2ccccc2)SC1	i	i	62.5	89.7	i
COC(=O)c1cc2ccsc2n1Cc1nc(-c2cccc(Cl)c2)oc1C	i	i	99	52	i
COc1ccc(CCN(C(=O)C(F)(F)F)C(C(=O)NC2CCCCC2)c2ccc(C)s2)cc1 (stereo not given)	i	i	i	i	i
Cc1cc(F)ccc1NCc1cccnc1	i	i	i	50.0	i
COCCSc1ccccc1C(=O)Nc1ccc2c(c1)OCCO2	i	i	i	i	i
CC(=O)Nc1ccc(NC(=O)C(C)OC(=O)CCC(=O)c2ccc(F)cc2)cc1 (stereo not given)	i	i	69.1	71.5	i
Clc1ccc(NNc2ccnc3cc(Cl)ccc23)cc1	i	i	80	66	i
COc1ccc2[nH]c(C(=O)O)c(CCNC(C)=O)c2c1	i	i	i	i	i
CCNc1oc(-c2cccc3ccccc23)nc1C#N	i	i	i	i	i
CCN(CC)CCN1C(=O)C(=O)/C(=C(/O)c2ccc(OC)cc2)C1c1cccs1 (stereo not given)	i	i	i	i	i
Cc1ccc2cc(CN(CC3CCCO3)S(=O)(=O)c3cccc4nsnc34)c(=O)[nH]c2c1 (stereo not given)	i	i	99.7	57.2	i
O=C(CSc1nnc(-c2ccc(OC(F)F)cc2)o1)NCc1cccs1	i	i	i	64.3	i
NC(=O)CNC(=O)C1CCCc2c1[nH]c1ccc(Cl)cc21 (stereo not given)	i	i	50	i	i
COc1ccc(OC)c2[nH]c(=O)c(CCNC(=O)CC(C)C)cc12	i	2.5	i	i	i
NC(=O)CSc1nnc2n(-c3ccccc3)c(=O)c3c4c(sc3n12)CCCCC4	i	i	i	i	i
O=C(CS(=O)c1cccc(Cl)c1)Nc1ccccc1Cl (stereo not given)	i	2.6	i	59.7	i
O=C(NCCN1CCN(c2ccccc2)CC1)C1CCN(S(=O)(=O)N2CCOCC2)CC1	i	i	i	i	i
N#CCCN(Cc1ccccc1)C(=S)NC(=O)c1ccccc1	i	i	93	i	i
N#C/C(=C\c1ccc(N2CCOCC2)o1)c1ccccc1	i	i	i	i	i
CC(C)(C)NS(=O)(=O)c1ccc(CCC(=O)Nc2cc(Cl)ccc2Oc2ccccc2)cc1	i	i	90	73	i
Cc1cccc(NS(=O)(=O)c2ccc(C)c(C(=O)OCC(=O)Nc3cc(C)on3)c2)c1	i	i	94.0	89.4	i
O=C(NC1CCCCC1)N(Cc1cc2cc3c(cc2[nH]c1=O)OCCO3)C1CCCCC1	i	i	75.1	i	i
Cc1ccc(-n2c3c(c(=O)[nH]c2=S)C(C(F)(F)F)(C(F)(F)F)NC(=O)N3)cc1	i	i	54.1	i	i
Cc1ccnc(NC(=O)CCC(=O)N(CC(=O)NC2CCCCC2)c2ccc3c(c2)OCO3)c1	i	i	75	i	i
SMILES	CYP2C19 act	CYP2C9 activ	CYP2C9 inh	CYP2C19 inhib	PLAP activator
Cc1ccc2c(c1)c(CC(=O)Nc1ccc(C)c(F)c1)c(C(=O)O)n2C	i	i	84	i	i
O=c1cc(CSc2nnnn2-c2ccccc2)[nH]c2[nH]n(-c3ccccc3)c(=O)c12	i	i	56	i	i
Cc1ccc(NC(=O)c2c(C(F)(F)F)nn(C)c2SCc2ccc(Cl)cc2)cc1C	i	i	99.5	64.8	i
CC(NC(=O)C(=O)NN=C1CCCCCCC1)c1ccccc1 (stereo not given)	i	i	i	i	i
CC1=CCC(C(=O)O)(C(=O)N/N=C/c2cccs2)C(c2ccc([N+](=O)[O-])cc2)C1 (stereo not given)	i	i	i	i	i
O=S(=O)(NCCc1csc(-c2cccnc2)n1)c1cccs1	i	i	66	94	i
CC(C)=CC1C(C(=O)Nc2ccc(Br)cn2)C1(C)C (stereo not given)	i	i	i	i	i
CC(C)CNC(=O)C1CC(=O)OC12CCCCC2 (stereo not given)	i	i	i	i	i
COc1ccc(NS(=O)(=O)Cc2ccccc2)cc1OC	i	i	i	i	i
COc1ccc(-c2nc(CCNC(=O)c3ccco3)cs2)cc1OC	i	i	54	i	i
COc1cc(C=C(C(C)=O)C(C)=O)ccc1O	i	i	i	i	i
Cc1c(NC(=O)CCN2C(=O)c3ccccc3C2=O)c(=O)n(-c2ccccc2)n1C	i	i	i	i	i
CC(C)N(Cc1nc(-c2ccccc2)no1)C(=O)COc1ccccc1	i	i	64	89	i
COc1cccc(-n2nnc3c(=O)n(CC(=O)N4CCCc5ccccc54)cnc32)c1	i	i	i	i	i
CC(=O)Nc1ccc(NC(=O)CSc2ncnn2-c2ccccc2)cc1	i	i	i	i	i
COc1ccc(NC(=O)c2ccco2)cc1NC(=O)c1cccs1	i	i	55.1	57.2	i
Cc1nn(-c2nc3ccccc3s2)c(N)c1Sc1ccc(F)cc1	i	i	85	i	i
O=S(=O)(c1ccc(Cl)cc1Br)N1CCCCC1	i	i	i	87	i
COc1cccc(-c2noc(N)c2C#N)c1	i	i	i	i	i
O=C1CC(c2ccc(F)cc2)C2=C(CCCC2=O)N1 (stereo not given)	i	i	i	i	i
CCN(Cc1ccccc1)C(=O)CCCOc1ccccc1	i	i	i	73	i
Cc1c(C(=O)Nc2nnc(C(F)(F)F)s2)oc2ccccc12	i	i	62.9	i	i
COc1ccc(C(=O)Nc2ccccc2C(=O)N/N=C/c2cccc3ccccc23)cc1	i	i	i	i	i
CCCCOC(=O)c1ccc(NC(=O)Nc2ccc(OC)c(OC)c2)cc1	i	i	i	i	i
CCN(c1ccc(NC(=O)COC(=O)c2ccc3ccccc3n2)cc1)C(C)C	i	i	i	i	i
SMILES	CYP2C19 act	CYP2C9 activ	CYP2C9 inh	CYP2C19 inhib	PLAP activator
CCc1ccc(OCC(=O)N2CCN=C2c2ccccc2)cc1	i	i	i	i	i
CC(C)(C)NC(=O)CN(C(=O)Cn1nnc(-c2ccccc2F)n1)c1cccc2c1CCCC2	i	i	88	57	i
Nc1nc(-c2cccs2)c(NC(=O)c2ccccc2)s1	i	i	i	i	i
O=C(Cn1nc(C(F)F)cc1C(F)F)NNC(=S)Nc1ccc(F)cc1	i	i	i	i	2.4
CC(C)Nc1c(N)c(=O)oc2ccccc12	i	i	i	i	i
CCn1nc(C(=O)OCc2c(C)noc2C)c2ccccc2c1=O	i	i	76	i	i
CCC(SC1=NCCS1)C(=O)Nc1nnc(-c2ccccc2OC)s1 (stereo not given)	i	i	i	i	i
Cc1nnc(Nc2ccc3c(c2)ncn3C)c2ccccc12	i	i	i	83.4	i

Screening results (PubChem)
